Source: the supplement of paper PMC13094657
± gives the standard deviation of the averaged measurements.

Test system: MDA-MB-231
Assay: cell viability relative to vehicle unstimulated control (fraction); higher = more viable cells
Details: pre-treatment time: 18 h then 24 h IFNg/TNF
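Note: viability of the cells left after supernatant collection, read with Deep Blue dye added for 4 h, as absorbance at 570 nm minus 600 nm.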

Row | Compound | cell viability
1 | CC(=O)O[C@@H]1[C@H]2[C@@H](OC(=O)Cc3ccccc3)[C@@H](C)C[C@]2(OC(C)=O)C(=O)/C(C)=C/[C@@H]2[C@H](CC[C@]13CO3)C2(C)C [Euphorbia Factor L1] (compound dose: 10 uM) | 0.909 ± 0.045
2 | C[C@@H]1C(=O)O[C@H]2[C@H](O)[C@@]34O[C@@H]5OC(=O)[C@H](O)[C@@]56[C@H](C(C)(C)C)[C@H](O)C(OC3=O)[C@]64[C@@]12O (some centres undefined) [Ginkgolide C] (compound dose: 10 uM) | 0.9704 ± 0.0066
3 | CC(C)[C@]12O[C@H]1[C@@H]1O[C@@]13[C@@]1(C)CCC4=C(COC4=O)[C@@H]1C[C@@H]1O[C@@]13C2=O [Triptonide] (compound dose: 10 uM) | 0.637 ± 0.069
4 | COC(=O)[C@]1(C)CC[C@]2(C)CC[C@]3(C)C4=CC=C5C(=CC(=O)C(O)=C5C)[C@]4(C)CC[C@@]3(C)[C@@H]2C1 [Pristimerin] (compound dose: 10 uM) | -0.0372 ± 0.0069
5 | CC(C)=CCC[C@](C)(O)[C@H]1CC[C@]2(C)[C@@H]1[C@H](O)C[C@@H]1[C@@]3(C)CC[C@H](O[C@@H]4O[C@H](CO)[C@@H](O)[C@H](O)[C@H]4O)C(C)(C)[C@@H]3CC[C@]12C [Ginsenoside Rh2] (compound dose: 10 uM) | 0.908 ± 0.049
6 | C=C1[C@H](OC(=O)c2ccccc2)C[C@H]2[C@@H](/C=C(\C)C(=O)[C@@]3(OC(C)=O)C[C@H](C)[C@H](OC(=O)c4ccccc4)[C@@H]3[C@H]1OC(C)=O)C2(C)C [Euphorbia Factor L2] (compound dose: 10 uM) | 0.847 ± 0.044
7 | C=C1[C@H](OC(C)=O)[C@@H](OC(=O)c2ccccc2)[C@@H](OC(C)=O)C(C)(C)[C@H]2O[C@](O)([C@@H](C)C2=O)[C@@]2(OC(C)=O)C[C@H](C)[C@H](OC(C)=O)[C@@H]2[C@H]1OC(C)=O [Kansuinine A] (compound dose: 10 uM) | 0.934 ± 0.028
8 | Cc1cc(O)c2c(=O)c3c(O)cc(O)c4c5c(O)cc(O)c6c(=O)c7c(O)cc(C)c8c1c2c(c34)c(c78)c65 [Hypericin] (compound dose: 10 uM) | 0.0887 ± 0.085
9 | C=C[C@H]1[C@H](O[C@@H]2O[C@H](CO)[C@@H](O)[C@H](O)[C@H]2O)OC=C2C(=O)OCC[C@H]21 [Sweroside] (compound dose: 10 uM) | 0.996 ± 0.063
10 | C[C@]1(C(=O)O)CCC[C@]2(C)c3cc(O)ccc3CC[C@@H]12 [Podocarpic acid] (compound dose: 10 uM) | 0.946 ± 0.07
11 | CC(C)(O)/C=C/C(=O)[C@](C)(O)[C@H]1[C@H](O)C[C@@]2(C)[C@@H]3CC=C4[C@@H](C[C@H](O)C(=O)C4(C)C)[C@]3(C)C(=O)C[C@]12C [Cucurbitacin D] (compound dose: 10 uM) | 0.55 ± 0.022
12 | COc1ccc2c3c1O[C@H]1CC(=O)C=C[C@@]31CCN(C)C2 [Galanthaminone] (compound dose: 10 uM) | 0.953 ± 0.034
13 | COc1cc2c(c(OC)c1OC)-c1ccc(OC)c(=O)cc1[C@@H](NC(C)=O)CC2 [Colchicine] (compound dose: 10 uM) | 0.802 ± 0.097
14 | CC(C)[C@]12O[C@H]1[C@@H]1O[C@]13[C@]1(O[C@H]1C[C@H]1C4=C(CC[C@@]13C)C(=O)OC4)[C@@H]2O [Triptolide] (compound dose: 10 uM) | 0.64 ± 0.034
15 | C=C1CC[C@H]2[C@@H](/C=C(\C)C(=O)[C@@]3(O)C[C@H](C)[C@H](O)[C@@H]3[C@@H]1O)C2(C)C [Lathyrol] (compound dose: 10 uM) | 1.08 ± 0.11
16 | COc1cc2c(cc1OC)-c1c(OC)c(OC)cc3c1[C@H](C2)N(C)CC3 [(S)-Glaucine (commercial standard)] | 1.07 ± 0.065
17 | COc1cc(C(=O)O[C@H]2[C@@H]3C=CO[C@@H](O[C@@H]4O[C@H](CO)[C@@H](O)[C@H](O)[C@H]4O)[C@@H]3[C@@]3(CO)O[C@@H]23)ccc1O [Picroside II] (compound dose: 10 uM) | 0.923 ± 0.039
18 | CC(C)c1ccc2c(c1O)CC[C@H]1C3=C(CC[C@]21C)C(=O)OC3 [Triptophenolide] (compound dose: 10 uM) | 0.9594 ± 0.0068
19 | CC(=O)O[C@H]1[C@H]2[C@@H](OC(=O)Cc3ccccc3)[C@@H](C)C[C@]2(OC(C)=O)C(=O)/C(C)=C/[C@@H]2[C@H](CC[C@@]13CO3)C2(C)C [Euphorbiasteroid] (compound dose: 10 uM) | 0.981 ± 0.059
